# “And” between values parts separate entries of the source, which are not always exact repeats. Equal entries are not always repeated. For part of these data: Measured potencies and affinities stand elsewhere. The source made the active and inactive calls.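 Rule for the calls, unless noted: active = at least 20% inhibition of 6-phosphogluconate dehydrogenase activity; inactive = the rest.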
# Columns and labels:
# [1] = target: 6-phosphogluconate dehydrogenase, decarboxylating (Homo sapiens) (UniProt P52209); experiment: inhibition of human phosphogluconate dehydrogenase – biochemical, recombinant enzyme, NADPH absorbance, primary screen (AID 1159550); conditions: recombinant 6PGD, NADPH absorbance 341 nm; at 10 µM; stronger effect = higher value
# [2] = test system: Aerobactin synthetase IucA (Klebsiella pneumoniae hvKP1); experiment: IucA enzyme inhibition, primary screen, biochemical, Spectrum library (AID 1346200; call rule not given here;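 note: 100% = wells without compound and 0% = wells lacking enzyme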); conditions: malachite green pyrophosphate, A620, at 8 µM, stronger effect = lower value
# [3] = P. berghei load reduction in hepatocytes – cell-based, HepG2, luciferase luminescence, HepG2 viability, primary screen (AID 624349; in the data active = parasite load remaining mostly below about 12%, no sharp cut-off; inactive = mostly above about 10%;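 note: 100% = mean of DMSO negative control wells on the same plate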); conditions: P. berghei liver stage in HepG2, luciferase luminescence, concentration not given here; parasite load remaining: stronger effect = lower value; viability: measured here: HepG2 viability without parasites
# [4] = EMT-state selective cytotoxicity in co-culture – imaging, PC-3E GFP, TEM4-18 mCherry, primary screen (AID 1345086;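 active = compounds killing one labelled cell type while sparing the other, by normalised counts and ratio limits, not self-fluorescent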;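 for all read-outs here: cells exposed to compound for 72 h before imaging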;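 for red/green cell ratio (normalised): normalised mesenchymal count divided by normalised epithelial count so high means epithelial killing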); conditions: PC-3E GFP / TEM4-18 mCherry co-culture, imaging cell counts, at 1 µM; for red/green cell ratio (normalised): actives lie on both sides
# [5] = viability loss with induced miR-34 in A549 – imaging, A549 dox-inducible miR-34, nuclei and caspase counts, primary screen (AID 1347080;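 active = compounds whose cell count with miR-34 switched on is under 0.7 times the count with it off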); conditions: A549 miR-34 inducible, Hoechst nuclei count, 48 h
# [6] = target: NAD(+) hydrolase SARM1 (Homo sapiens) (UniProt Q6SZW1); experiment: blocking NAD cleavage by SARM1 SAM-TIR – cell lysate, NAD-Glo luminescence (AID 1508614;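 active = compound whose remaining NAD level is above about 45 nM, limit read from the data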;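 note: higher remaining NAD means stronger inhibition of SARM1 NADase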); conditions: SAM-TIR HEK293T lysate NADase, at 1 µM, stronger effect = higher value
# [7] = target: Mitogen-activated protein kinase 7 (Homo sapiens) (UniProt Q13164); experiment: Gal4-ERK5 driven luciferase induction – cell-based, HTS, primary screen (AID 1508626;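 active = luciferase signal above three times the same-plate solvent-only control wells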;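 note: luciferase driven by Gal4-ERK5 fusion binding five Gal4 sites before minimal TATA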); conditions: HeLa Gal4-ERK5 transactivation, 18 h, at 5 µM, stronger effect = higher value
# [8] = yeast 75Q aggregation reduction – 75Q-TubU reporter (AID 1593); conditions: Yeast 75Q polyglutamine aggregation reporter
# [9] = restoration of touch response, mutant HTT neurons – whole organism, C. elegans mechanosensory neurons, N-terminal huntingtin (AID 1599); conditions: C. elegans polyQ-huntingtin mechanosensory neurons, stronger effect = higher value
# [10] = blockers of cytochrome c efflux from mitochondria – biochemical, purified mitochondria (AID 1603); conditions: stronger effect = lower value;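 note: mouse liver mitochondria challenged with calcium chloride; signal normalized to the plate average as 100%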
# [11] = polyglutamine aggregate formation blockers (AID 1604); conditions: polyglutamine-induced protein aggregation inhibition assay; stronger effect = higher value; tested at 2.5 µM
# [12] = glutamate transport activators, MN-1 cells, MN-1 cell line (AID 1612); conditions: MN-1 motor neuron cells, stronger effect = higher value;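 note: tested at 1 µM final; 0% = mean of DMSO vehicle wells on each plate; positive means more glutamate uptake than control and negative means less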
# [13] = GFP-Q80 aggregate reduction, neuronal-like cells, cell-based, NGF-treated PC12, GFPQ80 (AID 1614); conditions: PC12 NGF-treated GFP-polyQ80 inclusion reduction;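 note: lower means fewer inclusions and 0 means no inclusions at all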
# [14] = 75Q-TubH aggregate inhibition, S. cerevisiae, yeast (AID 1616); conditions: S. cerevisiae 75Q-TubH polyglutamine aggregation suppression; stronger effect = higher value
# [15] = blockers of polyQ-driven CASP3 activation – cell-based (AID 1583); conditions: polyglutamine-induced caspase-3 activation, cell assay; stronger effect = higher value;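 tested at 10 µM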
# [16] = MELAS cybrid and Rieske KO viability enhancers – cell-based, MELAS cybrids, Rieske KO mouse fibroblasts, CellTiter-Glo, primary screen (AID 1508586;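 active = mean z-score across replicates of 1.96 or higher in either the MELAS or the Rieske mutant cell line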;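 note: z relative to plate mean and SD of compound and empty wells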); conditions: low glucose
# [17] = compounds altering viability of human ES cells (AID 493140; call rule not given here;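 note: cells exposed to compounds for four days before counting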); conditions: human embryonic stem cell survival screen; stronger effect = higher value
# [18] = measured here: epithelial PC-3E GFP cell survival
# [19] = measured here: mesenchymal TEM4-18 mCherry cell survival
# [20] = measured here: relative caspase fold change +Dox/-Dox
# [21] = measured here: total cells with miR-34 induction, stronger effect = lower value
# [22] = measured here: total cells without miR-34 induction
# NAD(+) hydrolase SARM1 (Homo sapiens), sequence (Q6SZW1 whole entry, looked up, the tested form may be a part): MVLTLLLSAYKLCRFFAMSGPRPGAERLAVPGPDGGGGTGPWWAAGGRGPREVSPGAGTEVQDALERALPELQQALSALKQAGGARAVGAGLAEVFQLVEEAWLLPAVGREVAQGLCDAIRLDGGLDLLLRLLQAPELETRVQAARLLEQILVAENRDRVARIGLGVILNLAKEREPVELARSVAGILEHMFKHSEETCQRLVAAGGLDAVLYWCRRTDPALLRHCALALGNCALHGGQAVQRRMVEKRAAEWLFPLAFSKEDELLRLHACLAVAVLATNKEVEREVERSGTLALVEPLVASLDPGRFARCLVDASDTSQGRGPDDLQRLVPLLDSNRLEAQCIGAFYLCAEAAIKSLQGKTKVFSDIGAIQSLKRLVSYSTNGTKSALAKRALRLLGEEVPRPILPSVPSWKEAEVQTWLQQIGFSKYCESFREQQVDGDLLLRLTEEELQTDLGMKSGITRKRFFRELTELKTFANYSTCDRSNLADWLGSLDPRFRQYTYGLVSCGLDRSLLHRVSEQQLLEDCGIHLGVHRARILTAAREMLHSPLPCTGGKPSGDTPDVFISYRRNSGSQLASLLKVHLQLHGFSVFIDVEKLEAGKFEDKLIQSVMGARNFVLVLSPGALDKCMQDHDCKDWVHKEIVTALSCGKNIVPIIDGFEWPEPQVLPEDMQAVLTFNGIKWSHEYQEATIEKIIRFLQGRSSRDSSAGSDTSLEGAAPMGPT
# Mitogen-activated protein kinase 7 (Homo sapiens), sequence (Q13164 whole entry, looked up, the tested form may be a part): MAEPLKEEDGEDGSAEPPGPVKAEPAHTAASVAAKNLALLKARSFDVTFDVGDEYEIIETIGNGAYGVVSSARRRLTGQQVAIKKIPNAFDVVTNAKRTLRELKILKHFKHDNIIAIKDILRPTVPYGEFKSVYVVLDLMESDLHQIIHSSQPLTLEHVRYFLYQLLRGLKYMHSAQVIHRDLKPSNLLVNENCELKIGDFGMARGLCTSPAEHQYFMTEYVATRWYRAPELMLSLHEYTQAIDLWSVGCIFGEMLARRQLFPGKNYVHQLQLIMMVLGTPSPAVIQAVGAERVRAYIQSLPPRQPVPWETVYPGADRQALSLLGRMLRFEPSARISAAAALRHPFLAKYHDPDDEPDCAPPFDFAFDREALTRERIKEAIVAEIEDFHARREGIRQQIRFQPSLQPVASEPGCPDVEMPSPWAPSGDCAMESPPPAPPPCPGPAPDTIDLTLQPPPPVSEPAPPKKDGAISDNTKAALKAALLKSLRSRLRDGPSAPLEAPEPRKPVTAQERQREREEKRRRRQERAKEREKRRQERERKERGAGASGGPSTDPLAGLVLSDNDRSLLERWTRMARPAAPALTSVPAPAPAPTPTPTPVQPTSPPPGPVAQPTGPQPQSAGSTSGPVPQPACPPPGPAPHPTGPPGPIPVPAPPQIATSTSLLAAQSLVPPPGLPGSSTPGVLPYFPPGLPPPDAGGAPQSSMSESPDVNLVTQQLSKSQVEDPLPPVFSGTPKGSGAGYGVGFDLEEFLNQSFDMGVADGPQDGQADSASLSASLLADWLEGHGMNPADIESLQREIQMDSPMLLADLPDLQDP
# 6-phosphogluconate dehydrogenase, decarboxylating (Homo sapiens), sequence (P52209 whole entry, looked up): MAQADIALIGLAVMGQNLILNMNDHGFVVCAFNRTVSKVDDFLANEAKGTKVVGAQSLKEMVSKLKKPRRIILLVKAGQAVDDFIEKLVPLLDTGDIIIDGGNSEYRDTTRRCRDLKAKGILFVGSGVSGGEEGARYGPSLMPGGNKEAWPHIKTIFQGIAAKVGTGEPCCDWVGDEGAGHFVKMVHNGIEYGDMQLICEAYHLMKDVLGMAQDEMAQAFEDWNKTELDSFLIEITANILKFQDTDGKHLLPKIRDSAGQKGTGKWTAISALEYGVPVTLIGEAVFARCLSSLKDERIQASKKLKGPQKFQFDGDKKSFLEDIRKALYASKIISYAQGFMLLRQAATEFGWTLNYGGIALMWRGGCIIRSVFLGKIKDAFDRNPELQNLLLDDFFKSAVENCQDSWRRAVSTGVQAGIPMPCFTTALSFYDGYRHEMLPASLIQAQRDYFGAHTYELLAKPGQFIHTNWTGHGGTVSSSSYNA
smiles,measurement,setting,value
NCC(N)C(=O)c1ccccc1 (stereo not drawn),inhibition,[1],-14.8% (inactive)
same,activity remaining,[2],109% (inactive)
COc1c(CC=C(C)C)c2c(c3oc(=O)c(-c4ccc(O)cc4)c(O)c13)C=CC(C)(C)O2,inhibition,[1],-2.87% (inactive)
same,activity remaining,[2],114% (inactive)
CNc1ccc(C(=O)CC(O)CCC(C)C2OC(=O)CC(O)CC(=O)CC(O)CC(O)CC(O)CC(O)CC3(O)CC(O)C(C(=O)OC)C(CC(O[C@@H]4O[C@H](C)[C@@H](O)[C@H](N)[C@@H]4O)/C=C/C=C/C=C/C=C/C=C/C=C/C=C/C2C)O3)cc1 (stereo partly drawn),parasite load remaining,[3],132% (inactive) and 33.6% (inactive)
same,viability,[3],90% and 101%
same,inhibition,[1],2.08% (inactive)
same,red/green cell ratio (normalised),[4],1.39 (inactive)
same,normalised cell number,[4]; [18],0.82
same,normalised cell number,[4]; [19],1.14
same,fold change,[5]; stronger effect = lower value,0.878 (inactive)
same,fold change,[5]; [20],3.37
same,cell count,[5]; [21],11000
same,cell count,[5]; [22],12500
same,remaining NAD,[6],10 nM (inactive)
COc1cc2c(c(OC)c1OC)-c1ccc(O)c(=O)cc1[C@@H](NC(C)=O)CC2,inhibition,[1],7.64% (inactive)
same,activity remaining,[2],120% (inactive)
CNc1ccccc1C(=O)O,inhibition,[1],18.3% (inactive)
same,red/green cell ratio (normalised),[4],0.85 (inactive)
same,normalised cell number,[4]; [18],1.13
same,normalised cell number,[4]; [19],0.95
same,luciferase signal,[7],76 AU (inactive)
CCOP(=S)(OCC)SCn1c(=O)oc2cc(Cl)ccc21,inhibition,[1],-13.8% (inactive)
same,activity remaining,[2],96.1% (inactive)
CNC(=O)CSP(=S)(OC)OC,inhibition,[1],-17.5% (inactive)
same,activity remaining,[2],98.2% (inactive)
Oc1c(Cl)c(Cl)c(Cl)c(Cl)c1Cl,inhibition,[1],4.09% (inactive)
same,red/green cell ratio (normalised),[4],0.88 (inactive)
same,normalised cell number,[4]; [18],1.25
same,normalised cell number,[4]; [19],1.1
same,luciferase signal,[7],480 AU (active)
C[C@]12CCC3C(CC[C@]4(O)C[C@@H](O)CC[C@]34C=O)[C@@]1(O)CCC2C1=CC(=O)OC1 (stereo partly drawn),score,[8],1.09
same,rescue above control,[9],6.59
same,cytochrome c release ratio,[10],1.29
same,inhibition of aggregation,[11],62.8%
same,glutamate uptake change,[12],13.8%
same,inclusion score,[13],0
same,aggregation suppression score,[14],1.29
same,inhibition,[1],14.9% (inactive)
same,red/green cell ratio (normalised),[4],0.2 (inactive)
same,normalised cell number,[4]; [18],0.18
same,normalised cell number,[4]; [19],0.04
same,activity remaining,[2],79.3% (inactive)
OC[C@@H]1CCCN2CCCC[C@H]12,parasite load remaining,[3],133% (inactive)
same,viability,[3],91.1%
same,inhibition,[1],-5.58% (inactive)
same,red/green cell ratio (normalised),[4],0.92 (inactive)
same,normalised cell number,[4]; [18],0.97
same,normalised cell number,[4]; [19],0.89
same,activity remaining,[2],109% (inactive)
same,luciferase signal,[7],48 AU (inactive)
CC(=O)OC1CN2CCC1CC2 (stereo not drawn),inhibition,[15],0.37%
same,score,[8],1.53
same,rescue above control,[9],-10.7
same,cytochrome c release ratio,[10],0.82
same,inhibition of aggregation,[11],22.1%
same,glutamate uptake change,[12],24.5%
same,inclusion score,[13],2
same,aggregation suppression score,[14],1.12
same,inhibition,[1],8.99% (inactive)
same,red/green cell ratio (normalised),[4],0.81 (inactive)
same,normalised cell number,[4]; [18],1.08
same,normalised cell number,[4]; [19],0.87
same,fold change,[5]; stronger effect = lower value,0.909 (inactive)
same,fold change,[5]; [20],0.869
same,cell count,[5]; [21],8550
same,cell count,[5]; [22],9400
same,z-score,"[16]; MELAS cybrid survival, CellTiter-Glo 48 h, stronger effect = higher value",-3.18 (inactive)
same,z-score,"[16]; Rieske KO mouse fibroblast survival, CellTiter-Glo 72 h",-1.86
same,remaining NAD,[6],10 nM (inactive)
CC1C[C@H]2CC(=O)[C@H]3CCCN4CCC[C@H]2[C@]34C1 (stereo partly drawn),inhibition,[1],-1.6% (inactive)
same,activity remaining,[2],91.3% (inactive)
C=C(C)[C@@H]1[C@H]2OC(=O)[C@@H]1[C@]1(O)C[C@H]3O[C@]34C(=O)O[C@H]2[C@]14C,inhibition,[15],-31.3%
same,score,[8],1.33
same,rescue above control,[9],6.9
same,cytochrome c release ratio,[10],0.8
same,inhibition of aggregation,[11],48.7%
same,glutamate uptake change,[12],1.09%
same,inclusion score,[13],2
same,aggregation suppression score,[14],1.46
same,inhibition,[1],2.77% (inactive)
same,red/green cell ratio (normalised),[4],1.08 (inactive)
same,normalised cell number,[4]; [18],0.99
same,normalised cell number,[4]; [19],1.06
same,luciferase signal,[7],76 AU (inactive)
c1ccc2c(c1)[nH]c1cnccc12,inhibition,[1],1.67% (inactive)
same,red/green cell ratio (normalised),[4],1 (inactive)
same,normalised cell number,[4]; [18],0.91
same,normalised cell number,[4]; [19],0.91
same,activity remaining,[2],105% (inactive)
same,luciferase signal,[7],44 AU (inactive)
C=C1C2CC[C@@]3(C)[C@H](c4ccoc4)OC(=O)C[C@]13O[C@H]1CC(=O)C(C)(C)[C@H](C(OC(C)=O)C(=O)OC)[C@@]21C (stereo partly drawn),inhibition,[1],6.78% (inactive)
same,activity remaining,[2],88.1% (inactive)
COc1nc(NC(C)C)nc(NC(C)C)n1,inhibition,[1],-20.6% (inactive)
same,activity remaining,[2],117% (inactive)
CC(C)N(C(=O)SCC(Cl)=C(Cl)Cl)C(C)C,inhibition,[1],4.75% (inactive)
same,activity remaining,[2],102% (inactive)
O=C(O)CF,inhibition,[1],10.5% (inactive)
same,red/green cell ratio (normalised),"[4]; counts scaled to control wells, 1 = unselective",0.92 (inactive)
same,normalised cell number,[4]; [18],1.09
same,normalised cell number,[4]; [19],1
same,luciferase signal,[7],80 AU (inactive)
COc1cccc2c1cc([N+](=O)[O-])c1c(C(=O)O)cc3c(c12)OCO3,inhibition,[1],-5.9% (inactive)
same,activity remaining,[2],103% (inactive)
same,fold change,[5]; stronger effect = lower value,1.04 (inactive)
same,fold change,[5]; [20],1.14
same,cell count,[5]; [21],4170
same,cell count,[5]; [22],4020
same,luciferase signal,[7],36 AU (inactive)
COc1ccc2c(c1OC)C(=O)O[C@@H]2[C@H]1c2cc3c(cc2CCN1C)OCO3,survival,[17],7.17 (inactive)
same,parasite load remaining,[3],124% (inactive) and 81.5% (inactive) and 40.1% (inactive)
same,viability,[3],101% and 75.4% and 98.1%
same,inhibition,[1],6.9% (inactive)
same,red/green cell ratio (normalised),[4],1.06 (inactive)
same,normalised cell number,[4]; [18],1.07
same,normalised cell number,[4]; [19],1.13
same,fold change,[5]; stronger effect = lower value,0.884 (inactive)
same,fold change,"[5]; stronger effect = lower value, cell number ratio, induced over uninduced",0.838 (inactive)
same,fold change,[5]; [20],1.51 and 2.25
same,cell count,[5]; [21],8490 and 11200
same,cell count,[5]; [22],10100 and 12700
same,remaining NAD,[6],10 nM (inactive)
same,luciferase signal,[7],84 AU (inactive)
